# Columns and labels:
# Details in all cases: concentration: 1 μM, replicates: in singlicate; n = 1
# CAMK1 = test system: CAMK1
# CAMK2A = test system: CAMK2A
# CAMK2B = test system: CAMK2B
# CAMK2D = test system: CAMK2D
# CAMK2G = test system: CAMK2G
# CAMK4 = test system: CAMK4
# CAMKK1 = test system: CAMKK1
# CAMKK2 = test system: CAMKK2
# CASK = test system: CASK
# CDC2L1 = test system: T1, CDC2L1
# T1 construct: gene CDK11B
# CDC2L2 = test system: CDC2L2
# CDC2L5 = test system: T2, CDC2L5
# T2 construct: gene CDK13
# CDK11 = test system: T3, CDK11
# T3 construct: gene CDK19
# CDK2 = test system: CDK2
# CDK3 = test system: CDK3
# CDK4-cyclinD1 = test system: CDK4-cyclinD1
# CDK4-cyclinD3 = test system: CDK4-cyclinD3
# CDK4 = test system: CDK4
# CDK5 = test system: CDK5
# CDK7 = test system: CDK7
# 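Note: KINOMEscan kinase panel screen.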
SMILES,%Inh (CAMK1) [%],%Inh (CAMK2A) [%],%Inh (CAMK2B) [%],%Inh (CAMK2D) [%],%Inh (CAMK2G) [%],%Inh (CAMK4) [%],%Inh (CAMKK1) [%],%Inh (CAMKK2) [%],%Inh (CASK) [%],%Inh (CDC2L1) [%],%Inh (CDC2L2) [%],%Inh (CDC2L5) [%],%Inh (CDK11) [%],%Inh (CDK2) [%],%Inh (CDK3) [%],%Inh (CDK4-cyclinD1) [%],%Inh (CDK4-cyclinD3) [%],%Inh (CDK4) [%],%Inh (CDK5) [%],%Inh (CDK7) [%]
CC(=O)N1CCN(c2ccc(Nc3nccc(-c4sc(C(C)C)nc4-c4cccc(NS(=O)(=O)c5cccc(Cl)c5)c4)n3)cn2)CC1 [GSK1660437],34,0,0,0,0,0,0,0,0,0,0,21,0,97.1,98.6,79,4,76,100,59
Cc1cccc(Nc2nc(N[C@H]3CCNC3)ncc2C(N)=O)c1.Cl [GSK2197149],41,0,0,6,18,0,2,17,0,73,74,0,0,0,0,0,1,0,0,52
COc1ccc(CNC(=O)NC2CCN(c3ccnc(Nc4ccc(F)cc4)n3)CC2)cc1 [GSK1379788],10,0,0,8,16,0,2,16,0,0,10,0,3,0,3,0,0,20,0,0
Nc1ncc(-c2cccnc2)c2scc(-c3ccc4c(c3)CCN4C(=O)Cc3ccccc3)c12 [GSK683281],22,0,0,19,37,1,34,26,26,0,8,0,45,0,21,0,0,14,9,0
Cl.c1ccc(-c2ccc3c(Nc4ccc5[nH]ccc5c4)ccnc3c2)nc1 [GW440138],0,0,0,7,18,0,3,12,0,0,7,0,4,0,0,27,0,35,0,0
CC(C)(C)c1ccc2nccc(Nc3cccc(O)c3)c2c1 [GW856795],0,0,0,0,0,0,2,0,0,0,0,36,17,0,0,55,0,32,0,1
CN(C)Cc1ccc(-c2ccc3c(Nc4ccc(Oc5ccccn5)cc4)ccnc3c2)o1 [GW567148],27,0,0,0,15,0,0,0,0,0,0,0,0,0,0,0,0,25,0,62
O=C(Nc1n[nH]c2cc(-c3ccoc3)ccc12)C1CC1 [SB-738481],0,8,0,14,25,0,2,18,0,0,0,29,0,76,51,14,3,0,17,71
Cc1cccc(NC(=O)Nc2ccc(Oc3ncnc4ccn(C)c34)cc2)c1,0,0,0,0,0,0,0,0,0,0,0,0,77,0,2,0,0,0,15,0
CCc1ccc(-c2ccc3c(c2)-c2c(cnn2C)S(=O)(=O)N3C)cc1,2,0,4,0,13,0,13,12,3,0,0,20,7,0,0,3,3,0,0,6
Clc1ccc(-c2nn3ncccc3c2-c2ccnc(Nc3ccc4c(c3)OCCO4)n2)cc1 [GW829116],0,0,0,0,0,3,0,0,15,0,0,0,0,0,0,0,0,0,7,0
Nc1ncnc2c1nc(-c1ccccc1)n2-c1ccccc1 [SKF-97293],13,3,1,18,4,0,0,6,17,0,5,48,7,12,13,21,0,21,3,41
CN(c1ccc(NC(=O)Nc2cc(C(F)(F)F)ccc2F)cc1)c1ccnc(Nc2ccc(S(N)(=O)=O)cc2)n1 [GW809893],48,0,4,1,9,0,16,15,35,88,94,83,98.8,99.7,99,14,5,0,97.1,95.3
COc1cc(Nc2nccc(N3CCC(NC(=O)c4cc5ccccc5s4)C3)n2)cc(OC)c1OC (stereo not drawn) [GSK1379760],17,0,1,0,29,0,12,0,12,0,5,0,19,0,11,41,0,14,0,16
Cc1ccc(S(=O)(=O)Nc2ccc(Nc3nccc(Nc4cccc5[nH]ncc45)n3)cc2)cc1 [GSK581271],24,0,0,4,8,0,0,9,45,0,0,0,0,21,17,0,0,15,0,0
O=C(Nc1cccc(-c2nn3ncccc3c2-c2ccnc(Nc3ccccc3)n2)c1)c1c(F)cccc1F [GSK198271],39,0,0,13,8,0,0,8,3,0,18,0,0,0,8,0,0,0,0,0
NCCCC(NC(=O)c1cc(Br)c(-c2ccnc3[nH]ccc23)s1)c1ccccc1.O=C(O)C(F)(F)F.O=C(O)C(F)(F)F (stereo not drawn) [GSK1287544],13,0,0,0,10,0,30,8,0,0,0,0,45,0,10,0,2,5,6,4
O=C(Nc1cccc(-c2nn3ccccc3c2-c2ccnc(Nc3cccc(F)c3)n2)c1)c1c(F)ccc(F)c1Cl [GSK357952],12,0,0,0,0,13,0,0,4,0,0,0,0,0,1,0,0,53,0,0

SMILES,%Inh (CAMK1) [%],%Inh (CAMK2A) [%],%Inh (CAMK2B) [%],%Inh (CAMK2D) [%],%Inh (CAMK2G) [%],%Inh (CAMK4) [%],%Inh (CAMKK1) [%],%Inh (CAMKK2) [%],%Inh (CASK) [%],%Inh (CDC2L1) [%],%Inh (CDC2L2) [%],%Inh (CDC2L5) [%],%Inh (CDK11) [%],%Inh (CDK2) [%],%Inh (CDK3) [%],%Inh (CDK4-cyclinD1) [%],%Inh (CDK4-cyclinD3) [%],%Inh (CDK4) [%],%Inh (CDK5) [%],%Inh (CDK7) [%]
Cl.Cl.NCC(C(=O)Nc1cc(Br)c(-c2ccnc3[nH]ccc23)s1)c1ccccc1 (stereo not drawn) [GSK1269851],0,100,100,8,12,0,8,0,25,1,4,0,17,0,5,0,2,15,0,24
Fc1ccc(-c2ncn(C3CCNCC3)c2-c2ccnc(Oc3ccc(-c4ccccc4)cc3)n2)cc1 [SB-245391],30,20,0,14,17,0,22,20,7,11,9,43,22,19,26,0,34,15,0,41
Cl.Cl.NCC(NC(=O)c1cc(-c2ccccc2)c(-c2ccnc3[nH]ccc23)s1)c1ccccc1 (stereo not drawn) [GSK1321561],4,0,0,5,0,0,15,10,13,0,11,0,8,0,8,0,0,27,0,0
COc1ccc(Nc2nccc(N3CCC(NC(=O)Nc4cccc(OC)c4)C3)n2)cc1 (stereo not drawn) [GSK1379742],0,0,0,2,9,4,5,4,13,0,0,0,56,0,27,0,0,13,0,0
Cc1occc1-c1ncc(OC[C@@H](N)Cc2c[nH]c3ccccc23)cc1-c1ccc2[nH]nc(C)c2c1.O=C(O)C(F)(F)F [GSK682037],25,20,27,47,52,0,19,16,11,0,6,0,35,0,2,0,0,0,0,30
O=C(O)C(F)(F)F.O=C(O)C(F)(F)F.O=c1[nH]ccc2nc(N[C@@H]3CCCNC3)nc(Nc3ccc(S(=O)(=O)N4CCOCC4)cc3)c12 [GSK2177277],88,100,99.9,54,54,95.6,94.2,57,2,0,17,0,0,88,88,98.1,99.8,62,90.8,99.6
c1ccc(-c2n[nH]cc2Nc2ccnc3ccccc23)nc1 [GW694077],20,21,17,19,23,0,13,28,33,0,6,0,6,0,7,58,46,37,0,47
O=C(Nc1n[nH]c2nc(-c3ccc(O)cc3)ccc12)C1CC1 [SB-710363],0,19,19,5,0,0,8,17,31,0,0,69,0,75,84,83,78,0,0,41
O=C(Nc1cccc(-c2nn3ccccc3c2-c2ccnc(Nc3cccc(C(F)(F)F)c3)n2)c1)c1c(F)cccc1F [GSK292658],4,0,0,5,0,0,16,3,0,0,0,99.3,0,0,1,0,0,0,0,6
CCn1c(-c2nonc2N)nc2c(C#CC(C)(C)O)nc(OC[C@H](N)c3ccccc3)cc21 [GSK943949],0,0,0,0,0,0,0,0,25,0,0,2,0,0,0,0,8,0,9,5
O=C(Nc1cccc(Oc2ccc3nc(NC(=O)C4CC4)cn3n2)c1)c1ccccc1C(F)(F)F,7,100,100,1,0,0,1,0,6,0,14,25,1,0,21,24,0,0,0,0
COC(=O)Nc1nc2ccc(Oc3ccc(NC(=O)Nc4cc(C(F)(F)F)ccc4F)cc3)cc2n1C.Cl [GW692089],0,0,0,0,3,0,4,0,1,0,10,0,43,0,0,46,0,26,0,69
COCCOCCOc1cc2ncc3c4ccc(C#N)cc4[nH]c3c2cc1OC,26,85,57,87,72,0,83,63,8,0,19,0,0,12,15,0,39,0,7,99.7
COC(=O)Nc1nc2cc(Oc3ccc(NC(=O)Nc4cc(C(F)(F)F)ccc4F)cn3)ccc2[nH]1.Cl.Cl [GW681170],17,0,0,42,57,0,49,59,0,0,18,69,98.1,16,7,7,0,50,0,94.1
c1ccc(-c2cnc3nccnn23)cc1 [AH20685],0,0,0,0,0,0,1,0,4,0,18,0,0,0,2,0,0,0,0,0
COc1cccc(C2=C(Nc3ccc(Cl)c(C(=O)O)c3)C(=O)NC2=O)c1 [SB-390769],0,0,0,3,1,0,0,0,100,0,0,0,100,9,25,7,100,0,0,0
Cl.Cl.NCC(NCc1ccc(-c2ccnc3[nH]ccc23)s1)c1ccccc1 (stereo not drawn) [GSK1321565],10,0,0,13,19,0,0,9,0,0,23,0,2,0,0,5,0,50,0,65
Cn1cc(-c2[nH]c3cc(NC(=O)[C@H](N)C4CCCCC4)cc4c3c2C=NNC4=O)cn1,49,68,15,76,73,0,60,56,6,2,6,0,15,8,0,0,0,0,11,41
